The list is not random: actives were taken first. Their share in the collection is about 9.3%.
NPC1 prom act: NPC1 promoter activation | Huh7 NPC1 promoter luciferase reporter, 24 h | Potency, µM (doses to about 9.22 µM), for inactives: at the top dose activation, usual class: activators | AID 485313 | 320,000 tested, 2.4% active; also: % of control where 0% means no effect; nearly all actives have a fitted effect of over 60% in size
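Luminescence from an NPC1 promoter-driven luciferase reporter in stably transfected Huh7 cells was measured after 24 h compound treatment at 37 °C, followed by 10 min ambient incubation with luciferase detection reagent.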
FLuc counter: inhibits or activates purified firefly luciferase, miR-21 counter-screen. purified FLuc, Km substrates, luminescence inhibition. Potency, µM (series often up to 57.5 µM), without a hit: at the highest dose activity change, negative = inhibition, most hits filed as inhibitors. 360,000 tested, 6.9% active. AID 588342;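 also: plate controls were vehicle for no effect and reference inhibitor for full effect; nearly all actives have a fitted effect of over 55% in size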
Target sequence (P08659 whole entry, looked up): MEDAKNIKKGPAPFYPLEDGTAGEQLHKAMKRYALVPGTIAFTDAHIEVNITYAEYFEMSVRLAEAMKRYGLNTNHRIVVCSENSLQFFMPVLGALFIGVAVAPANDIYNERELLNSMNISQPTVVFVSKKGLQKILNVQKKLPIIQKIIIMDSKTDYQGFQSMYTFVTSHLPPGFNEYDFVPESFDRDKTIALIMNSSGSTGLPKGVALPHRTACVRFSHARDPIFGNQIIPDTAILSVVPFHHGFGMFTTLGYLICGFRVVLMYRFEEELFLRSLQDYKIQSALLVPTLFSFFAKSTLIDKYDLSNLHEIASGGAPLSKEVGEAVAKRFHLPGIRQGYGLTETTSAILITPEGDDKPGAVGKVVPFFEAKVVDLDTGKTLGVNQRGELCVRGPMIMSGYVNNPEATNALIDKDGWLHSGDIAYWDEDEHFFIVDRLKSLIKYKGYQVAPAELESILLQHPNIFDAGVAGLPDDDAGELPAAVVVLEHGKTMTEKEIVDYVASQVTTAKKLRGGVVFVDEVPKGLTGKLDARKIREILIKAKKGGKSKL
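Purified P. pyralis luciferase (10nM final) with 10uM D-luciferin and 10uM ATP (Km levels) in 50mM Tris acetate pH 7.5, 10mM Mg acetate, 0.01% Tween-20, 0.05% BSA; qHTS 6-point titration, ~60 µM downward; luminescence read.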
ELG1 DNA repair: ELG1-dependent DNA repair inhibition. 330,000 tested, 2.3% active. Potency, µM (titrated, usually from 46.1 µM), for the others: at the highest dose activity change, negative = inhibition, actives largely listed as inhibitors. HEK293T ELG1-luciferase reporter, luminescence, 16 h; DNA damage induced by 5-fluorouridine; also: % is scaled to controls: 0 for no effect and ±100 for the full control effect; nearly all actives have a fitted effect of over 55% in size
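HEK293T cells expressing luciferase-tagged ELG1 (2,000/well) received 5-Fluorouridine plus compound or DMSO for 16 hr at 37 °C. Luciferase was read by ONE-Glo luminescence after 30 min at room temperature.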
SMN2 splice up: increases expression of the SMN2 splice variant; Potency, µM (doses to about 46.1 µM), for inactives: at the highest dose activity change, positive = activation, usual class: activators; HEK293 SMN2-luciferase splicing reporter, luminescence, 30-36 h; AID 1458; 210,000 tested, 2.8% active; also: % of control where 0% means no effect; nearly all actives have a fitted effect of over 55% in size
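qHTS luciferase splicing reporter: luminescence rises when SMN2 exon 7 is included in transfected HEK293 cells. Compound exposure lasted 30-36 h at 37C, with 4.5 mM final sodium butyrate as control, followed by a ONE-Glo read.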
ELG1 genotoxic: inducers of genotoxicity in HEK293T ELG1-luciferase cells. 330,000 tested, 1.3% active. Potency, µM (highest dose often 46 µM), inactives show at the highest dose activity change, positive = activation, hits mostly activators. AID 504466. HEK293T ELG1-luciferase reporter, luminescence, 16 h; also: % of control where 0% means no effect; nearly all actives have a fitted effect of over 60% in size
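Reporter readout depends on ELG1 protein level, which increases with genetic stress. After 16 hr compound exposure at 37 °C, luciferase activity was quantified using ONE-Glo.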
Rab9 prom act: Rab9 promoter activation | Huh7 Rab9 promoter-luciferase reporter, luminescence, 24 h | Potency, µM (doses to about 9.22 µM), without a hit: at the highest dose activation, negative = inhibition, hits mostly activators | 320,000 tested, 2.8% active; also: % of control where 0% means no effect; nearly all actives have a fitted effect of over 60% in size
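Stable Rab9-luc Huh7, 1500 cells/well, 2 h settle; cmpd in DMSO, 24 h, 37 °C/5% CO2; luciferase reagent 10 min RT; luminescence.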
* hit, by the source's call; ? = inconclusive; . = not tested or not shown; [ ] = another dose, or the depositor's remark. Calls follow the shape of the dose curve; as a rule, active = well fitted curve in the direction sought with a large enough effect; inconclusive = small, poorly fitted or top-dose-only effect, or another doubt; inactive = no such curve, though single readings can be large; an effect the other way counts as inactive or inconclusive. Potency is read from the fitted curve at half-maximal effect.

SMILES | NPC1 prom act | FLuc counter | ELG1 DNA repair | SMN2 splice up | ELG1 genotoxic | Rab9 prom act
Cc1sc2ncnc(N3CCC(C(=O)Nc4nc(-c5cccs5)cs4)CC3)c2c1C | -21% | 11µM* | 15% | . | 1% | -20%
COc1ccccc1NC(=O)NC1(C)CCS(=O)(=O)C1 (centres undefined) | -4% | -2% | 14% | . | 3% | 2%
O=C(c1ccccc1Oc1ccccc1)N1CCN(c2ccccc2F)CC1 | -3% | 6% | -21% | 0% | -5% | -3%
Cc1nc2ccc(NC(=O)c3ccc([N+](=O)[O-])cc3[N+](=O)[O-])cc2s1 | 14% | 2% | 21µM* | -7% | 7% | -5%
c1ccc(-c2csc(-c3cccnc3)n2)cc1 | 17% | 19µM* | ? | . | 14% | ?
CC(=O)Nc1cccc(/C(C)=N/NC(=O)c2ccc3c(c2)OCO3)c1 | 28% | 6µM* | ? | 11µM* | ? | ?
N=c1ccn(Cc2ccccc2Cl)cc1 | -4% | 2% | -16% | -44% | -8% | -37%
CN1/C(=C\C(=O)c2cccnc2)Sc2ccccc21 | 2.5µM* | 9.5µM* | ? | 14µM* | ? | 2.2µM*
N#Cc1ccccc1NC(=O)CN1C(=O)NC(Cc2c[nH]c3ccccc23)C1=O (centres undefined) | 1% | 9.5µM* | ? | . | 1% | 0%
COc1ccc(C(c2c(C)[nH]n(C(N)=S)c2=O)C(C#N)C#N)cc1 (centres undefined) | -4% | -3% | ? | -39% | ? | 0%
COc1ccc2nc(-c3ccc(Cl)cc3)cc(C(=O)O)c2c1 | 2% | 8.5µM* | ? | . | 8% | 1%
COc1cc(/C=N/N2C(C)CCCC2C)cc(Br)c1O (centres undefined) | -4% | -2% | ? | 2% | -4% | 0%
Cc1cccc(NC(=O)N(Cc2cc3cc(C)ccc3[nH]c2=O)CC2COCCO2)c1 (centres undefined) | -7% | -5% | 12µM* | -6% | -8% | 1%
COc1ccccc1Nc1nc(N)nc(CCl)n1 | -47% | ? | ? | . | -4% | -56%
CC(C)C(=O)Nc1cccc(C(=O)OCC(=O)c2ccc(Cl)cc2Cl)c1 | 1% | 1.2µM* | 0% | -7% | 0% | 2%
COC(=O)c1ccc(C(NC(=O)OCc2ccccc2)/C(F)=C/[C@@H](C)C(=O)NCc2ccc(-c3ccccc3)cc2)cc1 (some centres undefined) | -2% | -21% | 25% | 16% | 16% | 0%
Clc1ccc(OCc2nnc(-c3ccccc3Br)o2)c(Cl)c1 | 3.2µM* | 6µM* | ? | ? | ? | 4µM*
CCn1ncc(C2=NOC(C(=O)Nc3c(C)nn(Cc4ccc(F)cc4)c3C)C2)c1C (centres undefined) | -1% | 2% | 15µM* | -39% | -9% | -2%
COc1ccc(-c2cc(C(F)(F)F)n3nc(C(=O)NCc4ccco4)cc3n2)cc1OC | -1% | -1% | ? | -3% | 5% | 1%
C=CCNc1nc(N)c(C(=C(C#N)C#N)c2ccc(Br)cc2)s1 | -10% | 3% | 18µM* | -15% | -10% | -2%
COC(=O)CCC(=O)OC1(C)C(=O)C=C2C=C(C3CC3)N(c3ccccc3)C=C2C1=O (centres undefined) | -1% | -1% | -1% | 3%[9.22 µM] | 2% | 0%
CCOc1cc(/C=N\Nc2ncc(F)c(N3CCOCC3)n2)ccc1Oc1nc(Cl)ncc1F | -6% | 21µM* | 23µM* | . | -10% | -15%
O=C(NNC(=O)c1cccc2ccccc12)c1ccccc1O | -5% | -17% | -3% | . | -14% | 0%
S=C(NCc1ccc(Cl)cc1)Nc1ccc(Cl)cc1Cl | 0% | 2% | 11% | 1% | 1% | -7%
CCN(CC)CC(=O)NC1CC(C)(C)Cc2c1cnn2-c1ccc(F)cc1 (centres undefined) | -2% | 3% | 2% | . | 3% | 2%
SMILES | NPC1 prom act | FLuc counter | ELG1 DNA repair | SMN2 splice up | ELG1 genotoxic | Rab9 prom act
Cc1ccccc1NC(=O)CSc1nc(-c2cccs2)nc2cc(=O)[nH]n12 | 2% | 5% | . | . | . | -3%
COc1ccc(-n2ncc3c(NCc4ccco4)ncnc32)cc1 | 2.2µM* | 9.5µM* | ? | ? | ? | 1.4µM*
CNc1nc(-c2ccccn2)nnc1-c1ccccc1 | -3% | -3% | -10% | -89% | ? | -2%
C[C@]12c3[nH]c4ccccc4c3CCN1C(=O)C(CC(=O)NCCN1CCOCC1)C[C@@H]2C(=O)N1CCCCC1 (some centres undefined) | . | . | 10% | . | 4% | .
O=C(COC(=O)c1ccccc1F)c1ccc(-n2nncc2-c2ccco2)cc1 | 7% | 12µM* | -3% | 0% | 2% | -4%
Cc1nc2nc(-c3ccc(Cl)cc3)[nH]n2c(=O)c1C | 2.5µM* | 6µM* | ? | ? | ? | 2.2µM*
COc1cc(C(=O)NCCNc2nc3ccc(C)cc3cc2C#N)cc(OC)c1OC | 3% | -12% | 15µM* | . | -2% | -5%
Cc1ccc(C)c(OCc2cc(C(=O)N3CCNC(=O)C3)no2)c1 | -6% | 6% | 1% | . | 0% | 11%
Cc1noc2ncnc(NCc3cccc(Cl)c3)c12 | . | -5% | . | . | . | .
CCc1ccccc1NC(=O)c1sc2nc(C)cc(C)c2c1N | -1% | ? | -5% | . | 2% | 12%
Cc1ccc2cc(C3C(C#N)=C(N)Oc4c3ccc3cccnc43)c(=O)[nH]c2c1 (centres undefined) | 0% | -19% | -5% | -57% | 7% | 0%
O=C(Nc1ccccc1)c1ccc(-c2ccc(Br)cc2)o1 | 19% | 6µM* | ? | ? | ? | 0%
O=C(c1cc2ccccc2oc1=O)N1CCOCC1 | ? | 12µM* | ? | . | ? | ?
Cc1occc1C(=O)NNC(=O)C1CC1 | 0% | 6% | 3% | -10% | 2% | -9%
CO/N=C/c1cc([N+](=O)[O-])ccc1Sc1ccc(C)cc1 | 0% | -1% | 6% | -9% | -1% | -11%
CCN(CCNC(=O)CN(C)S(=O)(=O)c1cccc2nsnc12)c1ccccc1 | 5% | -1% | 23µM* | -20% | -8% | -2%
CCOc1ccccc1NC(=O)c1cnc2n(c1=O)CCS2 | 5% | -5% | 23% | . | -1% | 9%
Cc1cc(/C=C2\SC(=S)NC2=O)c(C)n1C1CC1 | ? | 6.7µM* | ? | 14% | 16% | ?
Cc1c(C(=O)OC2CCCCC2)[nH]c2c1C(=O)CC(c1ccc(C(C)(C)C)cc1)C2 (centres undefined) | . | 7% | . | 15% | . | .
COc1cccc(OC)c1C(=O)NC(=S)Nc1ccc2c(c1)OCCO2 | -4% | 21µM* | ? | -5% | ? | 1%

High-throughput results (PubChem BioAssay)
